# From the supplement of paper PMC4840960
# Counter-ions that a name gives are not always drawn. ± gives the standard deviation of the averaged measurements.
# Test system: E18 rat cortical neuron-glia co-culture
# Assay: fiber score / MBP score (myelination specific beyond OL differentiation) (ratio); higher = more myelination-specific MBP alignment
# Conditions: 1 µM; treatment time: 8 days (DIV5-DIV13)
# Outline: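 The measure is the ratio of fiber score to MBP score, where fiber score is continuous MBP fiber length per Olig2+ nucleus and MBP score is thresholded MBP area × intensity per Olig2+ nucleus. Primary E18 rat cortical co-cultures received library compounds at 1 or 5 µM in myelination medium from DIV5 to DIV13, then were fixed in 4 % paraformaldehyde and stained for MBP, Olig2 and DAPI before analysis of four 10X fields per well in duplicate wells.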
row,SMILES,fiber score / MBP score
1,O=[N+]([O-])c1cccc2cn[nH]c12 [7-Nitroindazole],0.691
2,CC1(C)O[C@@H]2[C@@H](CO[C@@]3(COS(N)(=O)=O)OC(C)(C)O[C@@H]23)O1 [Topiramate],0.669
3,COc1cc2nc(N(C)CCCNC(=O)C3CCCO3)nc(N)c2cc1OC (centres undefined) [Alfuzosin],0.472
4,CC[N+](C)(C)c1cccc(O)c1 [Edrophonium],0.813
5,CC(C)n1c(/C=C/C(O)CC(O)CC(=O)O)c(-c2ccc(F)cc2)c2ccccc21 (centres undefined) [Fluvastatin],0.312
6,Nc1nc(=O)[nH]cc1F [Flucytosine],0.88
7,COCCOC(=O)C1=C(C)NC(C)=C(C(=O)OC(C)C)C1c1cccc([N+](=O)[O-])c1 (centres undefined) [Nimodipine],0.486
8,NS(=O)(=O)c1cc2c(cc1Cl)NCNS2(=O)=O [Hydrochlorothiazide],0.749
9,C=C1/C(=C\C=C2/CCC[C@]3(C)[C@@H]([C@H](C)CCCC(C)(C)O)CC[C@@H]23)C[C@@H](O)C[C@@H]1O [Calcitriol],0.737
10,OCc1cccnc1 [Nicotinyl Alcohol],0.641
11,COc1c(N2CCNC(C)C2)c(F)cc2c(=O)c(C(=O)O)cn(C3CC3)c12 (centres undefined) [Gatifloxacin],0.508
12,Cc1nccn1CC1CCc2c(c3ccccc3n2C)C1=O (centres undefined) [Ondansetron],0.73 ± 0.022
13,COCC1=C(C(=O)OC(C)OC(=O)OC(C)C)N2C(=O)[C@@H](NC(=O)/C(=N\OC)c3csc(N)n3)[C@H]2SC1 (some centres undefined) [Cefpodoxime proxetil],0.721
14,Clc1cccc(Cl)c1NC1=NCCN1 [Clonidine hydrochloride],0.735
15,C[C@H]1C[C@@H]2[C@H]([C@@H](O)C[C@@]3(C)[C@H]2CC[C@]3(O)C(=O)CO)[C@@]2(C)C=CC(=O)C=C12 [Methylprednisolone],0.918
16,CCOc1ccc2ccccc2c1C(=O)N[C@@H]1C(=O)N2[C@@H]1SC(C)(C)[C@@H]2C(=O)O [Nafcillin],1.25
17,CC(C)(C(=O)c1cccnc1)c1cccnc1 [Metyrapone],0.588
18,CC(=O)OCC(=O)[C@@]1(O)CC[C@H]2[C@@H]3CCC4=CC(=O)C=C[C@]4(C)[C@H]3[C@@H](O)C[C@@]21C [Prednisolone acetate],0.826
19,NC[C@H](O)c1ccc(O)c(O)c1 [Norepinephrine],0.663
20,Clc1ccccc1C(c1ccccc1)(c1ccccc1)n1ccnc1 [Clotrimazole],0.906

row,SMILES,fiber score / MBP score
1,O=C(O)COCCN1CCN(C(c2ccccc2)c2ccc(Cl)cc2)CC1 (centres undefined) [Virlix],0.867
2,C[C@@H](O)[C@H]1C(=O)N2C(C(=O)O)=C(S[C@@H]3CN[C@H](C(=O)N(C)C)C3)[C@H](C)[C@H]12 [Meropenem],0.99
3,CC(C)NCC(O)c1cc(O)cc(O)c1 (centres undefined) [Metaproterenol],0.313
4,O=C(c1ccc(OCCN2CCCCC2)cc1)c1c(-c2ccc(O)cc2)sc2cc(O)ccc12 [Raloxifene],0.211
5,CCCCCCNC(=O)n1cc(F)c(=O)[nH]c1=O [Carmofur],0.54
6,O=C1NC(C(=O)O)CS1 (centres undefined) [2-oxothiazolidine-4-carboxylic acid],0.704
7,C[C@]12CCC(=O)C=C1CC[C@@H]1[C@@H]2CC[C@@]2(C)[C@H]1CC[C@]2(O)C(=O)CO [Cortodoxone],0.514
8,N#Cc1ccc(C(c2ccc(C#N)cc2)n2cncn2)cc1 [letrozole],0.937
9,C[C@]12C[C@H](O)[C@H]3[C@@H](CCC4=CC(=O)CC[C@@]43C)[C@@H]1CC[C@@H]2C(=O)CO [Corticosterone],0.706
10,OC(Cn1cncn1)(Cn1cncn1)c1ccc(F)cc1F [Fluconazole],0.906
11,Cc1ncc([N+](=O)[O-])n1CC(C)O (centres undefined) [Secnidazole],0.462
12,O=c1[nH]c(=O)n([C@H]2C[C@H](O)[C@@H](CO)O2)cc1F [Floxuridine],1.49
13,Oc1ncnc2[nH]ncc12 [Allopurinol],1.01
14,Cn1c(=O)c2nc[nH]c2n(C)c1=O [Theophylline],0.93
15,OC(CCN1CCCCC1)(c1ccccc1)C1CCCCC1 (centres undefined) [Trihexyphenidyl],0.616
16,c1ccc(-c2ccc(C(c3ccccc3)n3ccnc3)cc2)cc1 (centres undefined) [Bifonazole],0.241
17,NS(=O)(=O)Cc1noc2ccccc12 [Zonisamide],0.789
18,CC[C@H](C)C(=O)O[C@H]1C[C@H](O)C=C2C=C[C@H](C)[C@H](CC[C@@H](O)C[C@@H](O)CC(=O)O)[C@H]21 [Pravastatin],0.899
19,Nc1nc2ccc(OC(F)(F)F)cc2s1 [Riluzole],0.879
